Laboratory results taken from PubChem BioAssay (NCI).
“And” between values parts separate entries of the source, which are not always exact repeats. Identical values can stand only once. Compounds without any hit were thinned out: in the full panel of roughly 79,000, 15% have a hit. The source made the active and inactive calls. No stated cut-off is given here; in the data, active means growth inhibition above about 70%; inactive means the rest.

Assay: NCI Yeast Anticancer Drug Screen. Data for the bub3 strain (AID 167)
Settings: S. cerevisiae bub3 mutant strain, at 5.0 µM (retest, dose inferred, filed as 0.5), active compounds read high
Method: Growth inhibition of yeast strains with defined genetic alterations is measured as a screen for potential anti-cancer activity. Selected strains with alterations in DNA damage repair or cell cycle control were exposed to compounds and growth inhibition was measured relative to vehicle treated controls. The strain used in this assay is bub3
In the case of `N#CC(C#N)N=Nc1cc(Cl)ccc1Cl`, the growth inhibition is reported as 15% (inactive).

Same assay, conditions: S. cerevisiae bub3 mutant strain, at 50.0 µM (retest, dose inferred, filed as 5.0), active compounds read high
In the case of `N#CC(C#N)N=Nc1cc(Cl)ccc1Cl`, the growth inhibition is reported as 96% (active).

Same assay, conditions: S. cerevisiae bub3 mutant strain, active compounds read high; at 50.0 µM unless noted
For `O=C1CC(c2ccccc2)N1c1ccccc1` (stereo not given), the growth inhibition was -10.9% (inactive).
In the case of `C#CC(C)(O)CCC(C)C` (stereo not given), the growth inhibition is reported as 10.8% (inactive).
For `C/C(=C\c1ccccc1)c1ccccn1`, the growth inhibition was -19.1% (inactive) and 15.2% (inactive).
With `COc1ccc(C=NCC(OC)OC)cc1OCc1ccccc1` the growth inhibition was -3.05% (inactive).
For `CN(C)c1nc(NC(=O)NC(=O)c2c(F)cccc2F)nc(N(C)C)n1`, the growth inhibition was 18.8% (inactive).
In the case of `CN(C(=O)Nc1ccccc1)c1ccc(O)cc1`, the growth inhibition is reported as -11.9% (inactive).
For `CN(C)c1cccc2ccccc12`, the growth inhibition was 6% (inactive).
In the case of `CCOC(=O)C12CCCC1(O)N(NC(=O)OC)C(C)=C2C(=O)OC` (stereo not given), the growth inhibition is reported as -5.6% (inactive).
For `COc1cccc(C#CC(=O)O)c1`, the growth inhibition was -21.9% (inactive).
In the case of `CC(C)(C)C1CCC2(CC1)CCN(CCCN1CCOCC1)CC2`, the growth inhibition is reported as 98.3% (active).
With `NC(=O)C(=Cn1c(=S)[nH]c2ccc([N+](=O)[O-])cc21)C(N)=O` the growth inhibition was -22.6% (inactive).
In the case of `Clc1ccc(N=Nc2nc3ccccc3nc2N=Nc2ccc(Cl)cc2Cl)c(Cl)c1`, the growth inhibition is reported as -5.75% (inactive).
With `CCC(=O)c1ccc(OC)cc1OC` the growth inhibition was 4.4% (inactive).
In the case of `C(=Nc1ccc(N=Cc2ccco2)cc1)c1ccco1`, the growth inhibition is reported as -8.5% (inactive).
In the case of `O=C(Cc1cccnc1)c1cccnc1`, the growth inhibition is reported as -15% (inactive).
With `CCN(CC)CCCNc1ncnc2c1C(c1ccccc1)c1ccccc1-2` (stereo not given) the growth inhibition was -4.85% (inactive).
With `CC12CC[C@H](O)C(C)(C)[C@H]1CC[C@](C)(O)C2COc1ccc2ccc(=O)oc2c1` (stereo not given in full) the growth inhibition was 76.3% (active).
In the case of `CC(=C=CC(c1ccccc1)(c1ccccc1)c1ccccc1)CC(c1ccccc1)(c1ccccc1)c1ccccc1`, the growth inhibition is reported as 98% (active).
In the case of `O=C(Nc1ccc(F)cc1)c1ccc([N+](=O)[O-])cc1`, the growth inhibition is reported as 19% (inactive).
For `CC(C)C1CCC2C(CCC3C(C)(C(=O)O)CCCC23C)C1` (stereo not given), the growth inhibition was -12.8% (inactive).
For `CC(C)C(=O)/C=C/c1ccc(Cl)cc1`, the growth inhibition was -0.75% (inactive) and -28.1% (inactive).
For `Oc1ccccc1C1CCCC1`, the growth inhibition was 0.25% (inactive).
In the case of `N#CC(C(=S)Nc1ccccc1)=C1Nc2ccccc2N1`, the growth inhibition is reported as -20.1% (inactive).
For `CCSC1C(O)C(CO)OC1n1cnc2c(=S)nc[nH]c21` (stereo not given), the growth inhibition was 5% (inactive).
For `C/C(CCCCCCCCCCCC/C(C)=N\Nc1ccc([N+](=O)[O-])cc1[N+](=O)[O-])=N/Nc1ccc([N+](=O)[O-])cc1[N+](=O)[O-]`, the growth inhibition was 2.3% (inactive).
With `O=C(c1cccs1)N(C(=S)N1CCN(c2ccccc2)CC1)C1CCCCC1` the growth inhibition was -26.8% (inactive).
With `CCc1cccc(CC)c1NC(=O)OCCN(CC)CC` the growth inhibition was 11.6% (inactive).
In the case of `Cc1nc(CO)c(-c2ccc([N+](=O)[O-])cc2)o1`, the growth inhibition is reported as -13.1% (inactive).
In the case of `C=C(C)C1CC[C@@](C)(O)[C@H](C#N)C1` (stereo not given in full), the growth inhibition is reported as -38.5% (inactive).
In the case of `N#CC1C(=O)C(=O)N(c2ccccc2)C1=O` (stereo not given), the growth inhibition is reported as -1.85% (inactive).
With `O=C(CO[N+](=O)[O-])OC/C=C/c1ccccc1` the growth inhibition was 2.55% (inactive).
In the case of `O=C(NCN1CCOCC1)NC(=O)NCN1CCOCC1`, the growth inhibition is reported as 12.2% (inactive).
With `Cc1cc(=O)n2nc(CSc3nnc(N)s3)sc2n1` the growth inhibition was 10.5% (inactive).
For `CC1=C(C(=O)Nc2ccccc2)C(c2ccccc2Cl)C(C(=O)Nc2ccccc2)=C(C)N1`, the growth inhibition was -11.7% (inactive).
In the case of `NC1(CC(=O)O)CCN(Cc2ccccc2)CC1`, the growth inhibition is reported as -1.15% (inactive).
In the case of `CN(CCO)c1ccccc1`, the growth inhibition is reported as -48.4% (inactive).
In the case of `CCOC(=O)C/C(=N\NC(=O)c1ccccc1O)C(=O)OCC`, the growth inhibition is reported as 3.3% (inactive).
For `CN(C(=O)CCC1OCCO1)c1cc(N)ccc1OCc1ccccc1`, the growth inhibition was 19.9% (inactive).
